# Marburg entry inh = blocks Marburg virus binding to or entry into cells | Marburg virus pseudotyped entry inhibition, cell reporter | Potency, µM (doses to about 37.8 µM), usual class: inhibitors | 300,000 tested, 1.8% active | AID 540276; calls by dose curve; tested in HEK293 cells
# VACV Venus inh = vaccinia inhibition (Venus reporter); Vaccinia virus Venus reporter expression, fluorescence; Potency, µM (top dose mostly 36.5 µM), usual class: inhibitors; 330,000 tested, 0.46% active; AID 720580; calls by dose curve; tested in A549 cells; also: nearly all actives have a fitted effect of over 30% in size
# HCV inhibitor = inhibitors of hepatitis C virus infection; Potency, µM (titrated, usually from 41.8 µM), actives largely listed as inhibitors; Huh7.5.1 HCVcc-Cre infection, luciferase reporter, 44 h; AID 651820; 340,000 tested, 3.4% active; active = well fitted inhibition curve with a large enough effect; inconclusive = small, poorly fitted or top-dose-only effect, or another doubt; inactive = no such curve, though single readings can be large or run the other way
#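 Seed cells (1,000/well) for 4 h; treat with compound and infect with HCVcc-Cre, moi about 0.5. Incubate 44 h, then detect luciferase activity.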
# HCMV inh = inhibitors of human cytomegalovirus; HFF cells, HCMV-luciferase reporter, 72 h; hits give low values; activity change, negative = inhibition, % at 57.5 µM; 410,000 tested, 4.5% active; in the data active = activity change below about -60%; inconclusive = no clear call, values can overlap the other calls; inactive = above about -39%
#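 HFF cells seeded 16 h at 37C, treated with compounds, infected with luciferase-reporter HCMV at MOI 1 PFU/cell; luciferase read at 72 h post infection, normalized to buffer-only and Salinomycin controls.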
# LASV entry inh = Lassa virus entry inhibition; Lassa virus pseudotype entry inhibition, cell reporter; Potency, µM (top dose mostly 37.9 µM), usual class: inhibitors; 300,000 tested, 1.2% active; AID 540256; calls by dose curve; tested in HEK293 cells; also: nearly all actives have a fitted effect of over 50% in size
# VACV mCherry inh = vaccinia inhibition (mCherry reporter). Vaccinia virus mCherry reporter infection, fluorescence. Potency, µM (series often up to 36.5 µM), usual class: inhibitors. 310,000 tested, 0.63% active; calls by dose curve; tested in A549 cells; also: nearly all actives have a fitted effect of over 35% in size
# Numbers stand for hits; n = inactive; u = inconclusive; x = no result given; ! = not active in a repeat; [ ] = dose if it differs, or a comment. Most compounds without a hit are left out; they make up all but 7.8% or so of the library.
SMILES,Marburg entry inh,VACV Venus inh,HCV inhibitor,HCMV inh,LASV entry inh,VACV mCherry inh
CCn1ncc(C2=NOC(C(=O)Nc3c(C)n(C)n(-c4ccccc4)c3=O)C2)c1C (centres undefined),x,n,n,n,x,n
Cc1cccc(NC(=O)Cn2ncc3c4ccccc4n(Cc4ccccc4)c3c2=O)c1C,n,n,x,n,n,n
O=C(N/N=C/c1c(O)ccc2ccccc12)c1[nH]ncc1Br,u,u,u,-99,16µM,2.5µM
Cc1ccc(-n2cc(CN3CCC(CO)(Cc4cccc(C(F)(F)F)c4)CC3)cn2)cc1,u,11µM,11µM,-99,u,u
CC(C)CC(=O)N1CCN(S(=O)(=O)c2ccc3ccccc3c2)CC1,n,x,u,-88,n,x
CCOc1ccc(NC(=O)c2ccc(NC(=O)CCS(=O)(=O)c3cccs3)cc2)cc1,u,n,x,n,n,n
COc1cc2c(cc1NC(=S)Nc1cccc3ccccc13)oc1ccccc12,n,n,2.51µM,n,n,x
CCOC(=O)Cn1nnnc1C(C(C)C)N(Cc1cccs1)Cc1cc2cc(C)ccc2[nH]c1=O (centres undefined),9.2µM,x,u,n,u,x
COc1ccc(/C=N/NC(=O)Nc2cccc3nsnc23)cc1OC,n,n,5.6µM,n,n,n
NS(=O)(=O)c1ccc(CCNC(=O)c2ccc([N+](=O)[O-])s2)cc1,u,u,u,-100.0,u,11.2µM
CCN(CC)CCCN1C(=O)CSC1c1ccc([N+](=O)[O-])cc1 (centres undefined),x,x,n,-102,x,x
Nc1nonc1-n1nnc(C(=O)N/N=C/c2c(F)cccc2Cl)c1-c1ccc2c(c1)OCO2,x,x,n,n,x,x
CCC(O)(c1ccc(OC)cc1)C(CN1CCOCC1)c1ccccc1 (centres undefined),x,x,n,u,x,x
CCOc1ccccc1N(CC(=O)N1CCOCC1)S(=O)(=O)c1ccc(SC)cc1,u,n,n,n,5.62µM,n
COc1ccc(/C=C/C(=O)c2cc(Br)ccc2O)cc1OC,x,x,u,n,x,x
CN(CC(=O)O)c1ccc(/C=C2\C=Cc3ccccc32)cc1,x,n,x,x,x,n
NC[C@H](O)C1CCCCCCC1,n,x,x,x,x,x
Cc1nn(Cc2ccc(Cl)cc2Cl)c(C)c1NC(=O)c1ccc(COc2cc(Cl)ccc2Cl)o1,u,u,u,n,n,u
COc1ccccc1NC(=O)Cn1c(SCC(=O)NCc2ccccc2)nc2ccccc21,x,n,x,n,n,n
FC(F)(F)c1cccc(Sc2cc(C(F)(F)F)nc(-c3ccccn3)n2)c1,u,x,n,n,n,x
CCN=C1S/C(=C\c2cn(C(C)=O)nc2-c2ccccc2)C(=O)N1CC,u,x,10µM,n,u,x
CC1CCN(CCCNC(=O)c2cn(C)c3ccc(S(=O)(=O)N4CCCC4)cc3c2=O)CC1,n,x,n,-108.0,n,x
CCN1C(=O)[C@@H]2[C@H]3[C@H](O)[C@H](O)CC(=NOCC[C@@H]4C=C[C@H](OC(C)=O)[C@@H](COC(C)=O)O4)[C@@H]3CC[C@H]2C1=O,n,x,x,x,x,x
Cc1c(Br)cccc1NC(=O)C1(C)CCN1C(C)C (centres undefined),x,n,x,-80,x,n
CN(C)S(=O)(=O)c1cccc(C(=O)NC2CCCc3ccccc32)c1 (centres undefined),n,n,n,n,n,n
SMILES,Marburg entry inh,VACV Venus inh,HCV inhibitor,HCMV inh,LASV entry inh,VACV mCherry inh
Cc1nn(Cc2ccccc2)c(C)c1C(=O)OCC(=O)c1cc(C)n(C2CC2)c1C,n,x,u,u,14.6µM,x
COc1cc(=O)n2c(c1C(=O)N(C)Cc1nonc1C)CCN(Cc1c(F)cccc1F)CC2,x,n,x,x,x,n
Cc1cc(C(=O)Nc2ccc(Cl)cc2)c(C)n1-c1ccccc1,1.12µM,n,n,-93.3,u,n
O=[N+]([O-])c1cc(S(=O)(=O)N2CCCC2)ccc1O,u,n,n,n,n,n
Cc1ccc(Cl)cc1NC(=O)Cn1c(=O)n(CCC(=O)N2CCc3ccccc3C2)c(=O)c2ccccc21,n,n,x,n,u,n
O=C(NCCc1ccc(Cl)cc1)c1ccc2nc(Cc3ccccc3)oc2c1,x,n,x,n,u,n
Cc1ccc(-c2csc(NC(=O)C3CCN(S(=O)(=O)c4cccs4)CC3)n2)cc1,u,n,10µM,-79,u,u
O=C1NC(=Nc2cccc([N+](=O)[O-])c2)SC1(CO)CO,n,n,n,-65,n,n
Cc1ccccc1C(=O)O/N=C(\N)Cc1cccs1,u,n,u,-62,n,n
COCC(C)NC(=O)CSc1nc(-c2ccccc2)c(-c2ccccc2)o1 (centres undefined),u,n,u,-67,u,n
Cc1cccc(C)c1NC(=O)CN1C(=O)c2cccc3cccc1c23,x,n,x,n,n,n
CN(C)C(=O)C#Cc1ccccc1,n,n,n,n,u,n
O=C1C(Cl)=C(N2CCC(C(=O)O)CC2)C(=O)c2ccccc21,x,x,n,x,x,x
CCN(c1ccccc1)S(=O)(=O)c1cc(C(=O)Nc2cccc(Cl)c2)ccc1F,u,u,u,-95.4,12.6µM,u
CC1=C(C)CS(=O)N(c2ccc(S(N)(=O)=O)cc2)C1 (centres undefined),n,n,n,n,u,n
COc1ccccc1NC(=O)C1CCCN(c2ncnc3onc(-c4ccc(F)cc4)c23)C1 (centres undefined),x,n,x,n,n,n
Cc1ccccc1CNC(=O)c1ccc2c(c1)N(Cc1ccccc1)CCS2,8.9µM,n,x,n,x,n
CCNC(=O)CC1C(=O)N(C)C(=S)N1NC(=O)c1ccc(Cl)cc1 (centres undefined),n,n,n,n,n,n
Cc1cccc(-n2ncc3c2CCCC3NC(=O)c2ccncc2)c1C (centres undefined),x,n,x,-79,x,n
Cc1ccc(S(=O)(=O)N2CCN(c3ncnc4sccc34)CC2)cc1C,u,u,11µM,-72,u,u
COc1cccc(C2CC(c3cccc(NS(C)(=O)=O)c3)=NN2C(=O)c2ccccc2)c1OC (centres undefined),u,n,u,-73,14µM,n
O=C(Cc1cccs1)NCCSc1c(-c2ccc(Cl)cc2)[nH]c2ccccc12,u,13µM,13µM,u,16µM,11µM
CCOC(=O)c1[nH]c(C)c(C(=O)N2CCc3ccccc32)c1C,u,u,u,-92,u,x
Cc1ccc(Cl)cc1Nc1nc(N2CCOCC2)nc(N2CCOCC2)n1,u,n,n,u,u,n
CC(=O)c1sc(NC(=O)C2(F)C(F)(F)C(F)(F)C(F)(F)C(F)(F)C2(F)F)nc1C,2.6µM,u,10µM,-98,1.6µM,u
O=C(C1=C(O)C(=O)N(c2ncccn2)[C@@H]1c1cccc(Cl)c1)c1ccco1,n,x,x,x,x,x
Cc1cc(N2CCN(Cc3cn(C)nc3-c3cccc(Cl)c3)CC2)cc(C)n1,u,n,7.1µM,u,u,n
Cc1[nH]c2ccccc2c1/C=N/NC(N)=S,u,u,n,n,n,u

# Source: PubChem
